Paper PMC7862700, “An all-to-all approach to the identification of sequence-specific readers for epigenetic DNA modifications on cytosine”

How the values were obtained:
Experiment in all cases: DAPPL (digital affinity profiling via proximity ligation, sequencing); 10 mM Tris-HCl pH 7.5, 50 mM NaCl, 1 mM DTT, 4% glycerol, room temperature, 30 min; GST-TFs on glutathione beads, 16-mer random dsDNA library, 0.1% formaldehyde crosslink after washing; high values mean tight binding
FLI1 = target: T1, FLI1 (Homo sapiens, UniProt Q01543 1-452); details: protein: recombinant; tags: N-terminal GST; dsDNA, one strand shown
T1 sequence: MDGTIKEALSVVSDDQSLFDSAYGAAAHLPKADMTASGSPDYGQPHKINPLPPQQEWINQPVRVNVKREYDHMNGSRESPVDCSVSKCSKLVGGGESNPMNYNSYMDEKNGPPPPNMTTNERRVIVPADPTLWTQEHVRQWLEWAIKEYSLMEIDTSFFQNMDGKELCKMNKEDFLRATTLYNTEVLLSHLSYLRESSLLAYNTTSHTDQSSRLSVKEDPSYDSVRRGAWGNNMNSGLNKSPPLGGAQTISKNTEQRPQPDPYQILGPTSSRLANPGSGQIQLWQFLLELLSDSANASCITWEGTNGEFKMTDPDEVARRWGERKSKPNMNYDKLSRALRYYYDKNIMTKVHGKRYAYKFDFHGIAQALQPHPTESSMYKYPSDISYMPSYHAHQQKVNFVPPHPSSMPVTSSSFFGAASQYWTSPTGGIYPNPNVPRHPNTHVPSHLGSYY
Outline: (§1)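 Human transcription factors were made in yeast as GST fusions, captured on glutathione beads and barcoded with DNA. With a tag-only sample included, the pool was incubated with 200 nmole of a random double-stranded 16-mer DNA library in Tris/NaCl/DTT/glycerol buffer at room temperature for 30 min, then crosslinked with 0.1% formaldehyde after washing, ligated by proximity, amplified and sequenced. For binding signal, each hexamer's read frequency for a factor is divided by its frequency for the tag-only sample.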

ELK1 = target: T2, ELK1 (Homo sapiens, UniProt P19419 1-428); details: protein: recombinant; tags: N-terminal GST; dsDNA, one strand shown
T2 sequence: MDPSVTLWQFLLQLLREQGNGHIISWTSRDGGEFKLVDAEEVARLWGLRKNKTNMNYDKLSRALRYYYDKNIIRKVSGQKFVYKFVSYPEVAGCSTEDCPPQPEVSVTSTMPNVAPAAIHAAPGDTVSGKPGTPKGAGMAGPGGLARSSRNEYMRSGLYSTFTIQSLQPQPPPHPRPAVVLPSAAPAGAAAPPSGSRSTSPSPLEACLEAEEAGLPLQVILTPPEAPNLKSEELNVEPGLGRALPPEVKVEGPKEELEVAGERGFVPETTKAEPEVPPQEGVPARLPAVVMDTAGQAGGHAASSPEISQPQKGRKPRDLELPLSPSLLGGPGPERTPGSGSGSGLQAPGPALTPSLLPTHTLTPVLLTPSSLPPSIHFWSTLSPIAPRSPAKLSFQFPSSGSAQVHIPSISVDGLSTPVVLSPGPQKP
Outline: as §1

GABPA = target: T3, GABPA (Homo sapiens, UniProt Q06546 1-454); details: protein: recombinant; tags: N-terminal GST; dsDNA, one strand shown
T3 sequence: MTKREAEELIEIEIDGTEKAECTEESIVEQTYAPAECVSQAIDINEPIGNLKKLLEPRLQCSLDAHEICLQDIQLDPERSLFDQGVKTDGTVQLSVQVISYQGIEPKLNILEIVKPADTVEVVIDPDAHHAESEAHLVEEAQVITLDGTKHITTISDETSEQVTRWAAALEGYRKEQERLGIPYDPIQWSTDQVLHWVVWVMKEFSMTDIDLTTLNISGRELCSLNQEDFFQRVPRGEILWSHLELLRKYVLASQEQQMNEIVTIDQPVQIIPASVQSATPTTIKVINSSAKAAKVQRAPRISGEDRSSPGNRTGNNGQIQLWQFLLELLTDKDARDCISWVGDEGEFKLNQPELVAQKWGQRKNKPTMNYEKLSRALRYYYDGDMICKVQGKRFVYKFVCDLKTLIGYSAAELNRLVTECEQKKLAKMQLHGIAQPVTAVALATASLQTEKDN
Outline: as §1

ERG = target: T4, ERG (Homo sapiens, UniProt P11308 1-479); details: protein: recombinant; tags: N-terminal GST; dsDNA, one strand shown
T4 sequence: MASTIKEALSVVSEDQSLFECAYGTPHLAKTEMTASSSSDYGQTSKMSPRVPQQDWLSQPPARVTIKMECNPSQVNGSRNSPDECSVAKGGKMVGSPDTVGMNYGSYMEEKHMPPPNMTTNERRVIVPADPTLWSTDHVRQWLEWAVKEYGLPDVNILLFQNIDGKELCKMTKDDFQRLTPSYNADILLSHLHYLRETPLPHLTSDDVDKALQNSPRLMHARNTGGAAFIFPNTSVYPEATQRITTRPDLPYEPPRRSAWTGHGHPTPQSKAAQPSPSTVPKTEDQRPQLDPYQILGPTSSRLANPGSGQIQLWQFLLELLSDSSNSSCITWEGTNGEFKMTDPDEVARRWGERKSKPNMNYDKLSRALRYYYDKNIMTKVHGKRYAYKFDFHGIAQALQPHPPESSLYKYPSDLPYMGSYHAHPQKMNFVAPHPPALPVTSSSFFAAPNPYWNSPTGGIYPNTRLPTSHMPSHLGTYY
Outline: as §1

ELF1 = ELF1 (Homo sapiens, UniProt P32519 1-619); details: protein: recombinant; tags: N-terminal GST; dsDNA, one strand shown
Outline: as §1

EHF = target: T5, EHF (Homo sapiens, UniProt Q9NZC4 1-300); details: protein: recombinant; tags: N-terminal GST; dsDNA, one strand shown
T5 sequence: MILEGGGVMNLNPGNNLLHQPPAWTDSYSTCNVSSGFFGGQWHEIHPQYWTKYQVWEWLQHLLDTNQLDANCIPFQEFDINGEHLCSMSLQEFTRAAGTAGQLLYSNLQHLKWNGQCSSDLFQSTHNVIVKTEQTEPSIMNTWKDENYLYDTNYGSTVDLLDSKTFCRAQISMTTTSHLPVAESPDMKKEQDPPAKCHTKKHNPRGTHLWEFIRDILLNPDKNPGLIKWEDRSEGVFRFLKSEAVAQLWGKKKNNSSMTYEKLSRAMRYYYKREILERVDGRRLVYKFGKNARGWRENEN
Outline: as §1

SPI1 = SPI1 (Homo sapiens, UniProt P17947 1-270); details: protein: recombinant; tags: N-terminal GST; dsDNA, one strand shown
Outline: as §1

SPIB = SPIB (Homo sapiens, UniProt Q01892 1-262); details: protein: recombinant; tags: N-terminal GST; dsDNA, one strand shown
Outline: as §1

ELK3 = target: T6, ELK3 (Homo sapiens, UniProt P41970 1-407); details: protein: recombinant; tags: N-terminal GST; dsDNA, one strand shown
T6 sequence: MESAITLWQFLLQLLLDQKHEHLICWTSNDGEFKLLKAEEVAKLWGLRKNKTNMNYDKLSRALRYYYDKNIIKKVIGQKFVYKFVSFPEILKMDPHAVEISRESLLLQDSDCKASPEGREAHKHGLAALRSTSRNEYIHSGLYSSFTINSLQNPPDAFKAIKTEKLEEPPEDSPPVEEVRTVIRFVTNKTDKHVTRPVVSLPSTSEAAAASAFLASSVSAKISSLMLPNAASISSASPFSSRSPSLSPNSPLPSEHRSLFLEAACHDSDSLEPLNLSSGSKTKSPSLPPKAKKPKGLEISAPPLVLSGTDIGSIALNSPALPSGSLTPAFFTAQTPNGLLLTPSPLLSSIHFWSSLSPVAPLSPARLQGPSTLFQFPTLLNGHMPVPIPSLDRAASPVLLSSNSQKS
Outline: as §1

FEV = target: T7, FEV (Homo sapiens, UniProt Q99581 1-238); details: protein: recombinant; tags: N-terminal GST; dsDNA, one strand shown
T7 sequence: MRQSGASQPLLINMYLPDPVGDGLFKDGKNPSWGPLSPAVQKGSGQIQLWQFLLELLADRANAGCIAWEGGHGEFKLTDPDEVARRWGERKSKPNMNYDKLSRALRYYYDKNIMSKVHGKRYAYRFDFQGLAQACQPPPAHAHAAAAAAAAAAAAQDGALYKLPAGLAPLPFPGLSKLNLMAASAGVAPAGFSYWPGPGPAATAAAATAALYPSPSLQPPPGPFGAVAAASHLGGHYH
Outline: as §1

ETV5 = ETV5 (Homo sapiens, UniProt P41161 1-510); details: protein: recombinant; tags: N-terminal GST; dsDNA, one strand shown
Outline: as §1

HSF1 = HSF1 (Homo sapiens, UniProt Q00613 1-529); details: protein: recombinant; tags: N-terminal GST; chain copies: 3; dsDNA, one strand shown
Outline: as §1

SPIC = target: T8, SPIC (Homo sapiens, UniProt Q8N5J4 1-248); details: protein: recombinant; tags: N-terminal GST; dsDNA, one strand shown
T8 sequence: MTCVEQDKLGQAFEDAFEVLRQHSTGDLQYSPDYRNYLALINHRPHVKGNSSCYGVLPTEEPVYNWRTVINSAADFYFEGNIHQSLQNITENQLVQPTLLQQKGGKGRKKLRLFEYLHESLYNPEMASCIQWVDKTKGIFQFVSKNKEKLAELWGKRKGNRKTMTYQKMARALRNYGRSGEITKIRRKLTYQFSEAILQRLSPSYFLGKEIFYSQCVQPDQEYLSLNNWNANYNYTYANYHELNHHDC
Outline: as §1

ELF4 = ELF4 (Homo sapiens, UniProt Q99607 1-663); details: protein: recombinant; tags: N-terminal GST; dsDNA, one strand shown
Outline: as §1

ELK4 = target: T9, ELK4 (Homo sapiens, UniProt P28324-2 1-405); details: protein: recombinant; tags: N-terminal GST; dsDNA, one strand shown
T9 sequence: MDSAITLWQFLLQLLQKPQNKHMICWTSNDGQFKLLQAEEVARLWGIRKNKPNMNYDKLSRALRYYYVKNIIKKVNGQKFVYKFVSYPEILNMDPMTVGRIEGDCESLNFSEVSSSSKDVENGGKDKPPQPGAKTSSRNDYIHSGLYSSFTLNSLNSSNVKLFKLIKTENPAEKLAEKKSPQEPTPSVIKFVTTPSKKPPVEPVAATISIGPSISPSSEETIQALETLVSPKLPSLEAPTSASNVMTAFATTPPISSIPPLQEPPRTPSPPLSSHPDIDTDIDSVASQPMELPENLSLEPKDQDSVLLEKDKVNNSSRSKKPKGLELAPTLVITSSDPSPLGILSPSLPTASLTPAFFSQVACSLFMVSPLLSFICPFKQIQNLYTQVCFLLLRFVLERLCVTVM
Outline: as §1

ETV2 = target: T10, ETV2 (Homo sapiens, UniProt O00321 1-342); details: protein: recombinant; tags: N-terminal GST; dsDNA, one strand shown
T10 sequence: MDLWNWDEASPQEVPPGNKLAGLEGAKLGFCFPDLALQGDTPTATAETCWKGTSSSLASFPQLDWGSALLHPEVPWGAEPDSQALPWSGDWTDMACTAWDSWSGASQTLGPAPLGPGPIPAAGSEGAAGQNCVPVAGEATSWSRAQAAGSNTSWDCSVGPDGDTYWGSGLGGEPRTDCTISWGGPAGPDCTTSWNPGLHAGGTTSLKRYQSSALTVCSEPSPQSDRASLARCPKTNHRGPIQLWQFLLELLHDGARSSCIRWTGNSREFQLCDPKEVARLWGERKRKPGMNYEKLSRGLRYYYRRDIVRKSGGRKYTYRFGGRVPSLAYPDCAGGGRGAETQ
Outline: as §1

ELF3 = target: T11, ELF3 (Homo sapiens, UniProt P78545 1-371); details: protein: recombinant; tags: N-terminal GST; dsDNA, one strand shown
T11 sequence: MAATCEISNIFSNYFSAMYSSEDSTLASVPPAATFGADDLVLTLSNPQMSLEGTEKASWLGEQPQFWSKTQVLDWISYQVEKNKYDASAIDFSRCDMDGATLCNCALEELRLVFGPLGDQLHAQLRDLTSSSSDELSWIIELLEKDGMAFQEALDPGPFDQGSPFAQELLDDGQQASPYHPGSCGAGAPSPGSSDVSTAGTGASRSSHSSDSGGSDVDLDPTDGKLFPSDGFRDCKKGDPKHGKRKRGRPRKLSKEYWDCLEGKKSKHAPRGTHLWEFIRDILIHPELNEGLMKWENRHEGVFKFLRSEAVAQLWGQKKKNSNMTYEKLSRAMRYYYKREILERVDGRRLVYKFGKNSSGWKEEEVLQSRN
Outline: as §1

CRX = CRX (Homo sapiens, UniProt O43186 1-299); details: protein: recombinant; tags: N-terminal GST; dsDNA, one strand shown
Outline: as §1

ETV1 = ETV1 (Homo sapiens, UniProt P50549 1-477); details: protein: recombinant; tags: N-terminal GST; dsDNA, one strand shown
Outline: as §1

Sequence of CRX (O43186 whole entry): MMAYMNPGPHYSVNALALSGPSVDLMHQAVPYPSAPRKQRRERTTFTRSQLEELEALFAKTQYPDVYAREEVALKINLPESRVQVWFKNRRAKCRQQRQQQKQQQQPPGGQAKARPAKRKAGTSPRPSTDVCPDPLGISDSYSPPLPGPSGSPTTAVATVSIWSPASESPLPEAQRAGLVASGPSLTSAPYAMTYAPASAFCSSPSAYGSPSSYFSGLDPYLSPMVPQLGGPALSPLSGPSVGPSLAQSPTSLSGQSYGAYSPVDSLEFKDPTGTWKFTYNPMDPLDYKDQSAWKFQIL
Sequence of ELF4 (Q99607 whole entry): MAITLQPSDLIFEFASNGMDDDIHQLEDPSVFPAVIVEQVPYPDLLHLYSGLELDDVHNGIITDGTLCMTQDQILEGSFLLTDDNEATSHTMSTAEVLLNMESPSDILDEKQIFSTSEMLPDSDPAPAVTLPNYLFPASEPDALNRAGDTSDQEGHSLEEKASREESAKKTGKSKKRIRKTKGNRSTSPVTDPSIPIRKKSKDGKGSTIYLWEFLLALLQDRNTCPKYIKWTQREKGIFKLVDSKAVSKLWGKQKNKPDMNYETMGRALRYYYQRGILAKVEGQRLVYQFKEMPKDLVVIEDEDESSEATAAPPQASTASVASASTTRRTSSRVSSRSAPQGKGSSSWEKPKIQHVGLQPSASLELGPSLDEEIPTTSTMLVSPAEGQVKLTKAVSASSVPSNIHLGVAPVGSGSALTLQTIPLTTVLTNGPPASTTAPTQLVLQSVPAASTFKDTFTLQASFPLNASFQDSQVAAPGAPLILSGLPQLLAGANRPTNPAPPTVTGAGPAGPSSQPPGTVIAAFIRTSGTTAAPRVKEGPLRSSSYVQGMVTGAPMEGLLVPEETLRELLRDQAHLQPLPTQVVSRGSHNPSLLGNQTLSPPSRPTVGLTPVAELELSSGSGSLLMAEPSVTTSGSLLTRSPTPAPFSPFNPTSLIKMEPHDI
Sequence of ELF1 (P32519 whole entry): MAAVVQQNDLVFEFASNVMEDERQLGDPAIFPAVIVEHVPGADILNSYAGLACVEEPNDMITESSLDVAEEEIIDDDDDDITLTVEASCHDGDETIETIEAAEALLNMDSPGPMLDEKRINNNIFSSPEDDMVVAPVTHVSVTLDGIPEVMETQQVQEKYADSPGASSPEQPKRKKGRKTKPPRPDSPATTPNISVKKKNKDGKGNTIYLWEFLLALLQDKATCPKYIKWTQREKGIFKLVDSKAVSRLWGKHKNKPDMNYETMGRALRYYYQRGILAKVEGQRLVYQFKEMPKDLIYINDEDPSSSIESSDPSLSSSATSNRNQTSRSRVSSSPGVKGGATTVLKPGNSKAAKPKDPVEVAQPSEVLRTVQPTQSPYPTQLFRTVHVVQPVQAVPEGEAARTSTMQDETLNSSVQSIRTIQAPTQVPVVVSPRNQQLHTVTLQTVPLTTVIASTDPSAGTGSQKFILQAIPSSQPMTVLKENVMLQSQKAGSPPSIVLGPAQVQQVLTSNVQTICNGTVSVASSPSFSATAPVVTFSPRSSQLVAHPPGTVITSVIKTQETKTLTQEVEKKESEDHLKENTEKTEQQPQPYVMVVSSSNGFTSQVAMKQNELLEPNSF
Sequence of HSF1 (Q00613 whole entry): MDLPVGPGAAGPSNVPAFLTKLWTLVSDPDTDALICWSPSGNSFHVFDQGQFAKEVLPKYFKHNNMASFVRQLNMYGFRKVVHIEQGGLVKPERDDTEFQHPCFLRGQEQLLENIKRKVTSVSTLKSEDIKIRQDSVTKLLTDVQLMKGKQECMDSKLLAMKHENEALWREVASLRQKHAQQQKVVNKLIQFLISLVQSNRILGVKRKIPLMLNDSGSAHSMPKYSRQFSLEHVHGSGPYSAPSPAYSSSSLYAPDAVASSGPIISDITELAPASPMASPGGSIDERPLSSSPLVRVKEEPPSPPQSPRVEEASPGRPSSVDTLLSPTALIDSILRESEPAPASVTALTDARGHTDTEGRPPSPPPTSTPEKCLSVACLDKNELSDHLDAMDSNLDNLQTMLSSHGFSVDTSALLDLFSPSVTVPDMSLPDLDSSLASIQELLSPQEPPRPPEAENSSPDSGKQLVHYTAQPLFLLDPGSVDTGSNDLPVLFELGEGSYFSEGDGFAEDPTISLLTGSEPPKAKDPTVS
Sequence of ETV1 (P50549 whole entry): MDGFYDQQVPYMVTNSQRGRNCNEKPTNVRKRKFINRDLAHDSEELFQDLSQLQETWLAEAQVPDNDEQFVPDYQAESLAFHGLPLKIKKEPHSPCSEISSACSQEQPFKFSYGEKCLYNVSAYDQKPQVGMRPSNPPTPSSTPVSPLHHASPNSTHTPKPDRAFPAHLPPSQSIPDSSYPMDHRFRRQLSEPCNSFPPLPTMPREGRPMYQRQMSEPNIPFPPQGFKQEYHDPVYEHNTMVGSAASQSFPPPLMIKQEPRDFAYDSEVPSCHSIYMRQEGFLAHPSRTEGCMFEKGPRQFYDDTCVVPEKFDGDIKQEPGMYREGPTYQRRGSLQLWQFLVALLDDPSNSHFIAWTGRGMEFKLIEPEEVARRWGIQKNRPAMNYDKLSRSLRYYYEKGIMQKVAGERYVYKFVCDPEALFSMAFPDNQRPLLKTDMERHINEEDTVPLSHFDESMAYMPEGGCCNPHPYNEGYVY
Sequence of ETV5 (P41161 whole entry): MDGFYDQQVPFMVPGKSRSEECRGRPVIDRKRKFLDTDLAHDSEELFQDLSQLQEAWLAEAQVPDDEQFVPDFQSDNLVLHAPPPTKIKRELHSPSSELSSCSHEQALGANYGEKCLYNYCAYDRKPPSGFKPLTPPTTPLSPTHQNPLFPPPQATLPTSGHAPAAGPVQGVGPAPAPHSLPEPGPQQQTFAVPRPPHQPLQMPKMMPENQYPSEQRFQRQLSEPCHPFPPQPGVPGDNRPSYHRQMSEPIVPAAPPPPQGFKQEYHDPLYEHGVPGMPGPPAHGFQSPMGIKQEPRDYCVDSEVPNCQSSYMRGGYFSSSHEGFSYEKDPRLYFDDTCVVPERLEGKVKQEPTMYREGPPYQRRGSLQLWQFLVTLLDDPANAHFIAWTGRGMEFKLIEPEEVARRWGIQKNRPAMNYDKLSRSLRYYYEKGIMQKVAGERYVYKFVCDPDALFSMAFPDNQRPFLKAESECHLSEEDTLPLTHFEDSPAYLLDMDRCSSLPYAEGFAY
Sequence of SPIB (Q01892 whole entry): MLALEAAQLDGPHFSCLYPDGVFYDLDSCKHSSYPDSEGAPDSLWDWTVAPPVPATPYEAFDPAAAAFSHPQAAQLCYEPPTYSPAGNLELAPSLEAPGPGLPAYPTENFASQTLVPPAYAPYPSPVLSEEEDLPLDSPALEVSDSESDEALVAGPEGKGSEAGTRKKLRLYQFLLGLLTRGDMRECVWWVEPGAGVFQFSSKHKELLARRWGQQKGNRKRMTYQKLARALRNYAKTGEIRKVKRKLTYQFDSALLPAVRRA

Sequence: CCATTA
- binding signal (FLI1): 1.08 fold enrichment (6-mer frequency, TF over GST control)
- binding signal (ELK1): 1.05 fold enrichment (6-mer frequency, TF over GST control)
- binding signal (GABPA): 1.11 fold enrichment (6-mer frequency, TF over GST control)
- binding signal (ERG): 1.1 fold enrichment (6-mer frequency, TF over GST control)
- binding signal (ELF1): 1.14 fold enrichment (6-mer frequency, TF over GST control)
- binding signal (EHF): 1.06 fold enrichment (6-mer frequency, TF over GST control)
- binding signal (SPI1): 1.17 fold enrichment (6-mer frequency, TF over GST control)
- binding signal (SPIB): 1.23 fold enrichment (6-mer frequency, TF over GST control)
- binding signal (ELK3): 1.09 fold enrichment (6-mer frequency, TF over GST control)
- binding signal (FEV): 1.07 fold enrichment (6-mer frequency, TF over GST control)
- binding signal (ETV5): 1.06 fold enrichment (6-mer frequency, TF over GST control)
- binding signal (HSF1): 1.11 fold enrichment (6-mer frequency, TF over GST control)
- binding signal (SPIC): 1.16 fold enrichment (6-mer frequency, TF over GST control)
- binding signal (ELF4): 1.12 fold enrichment (6-mer frequency, TF over GST control)
- binding signal (ELK4): 1.24 fold enrichment (6-mer frequency, TF over GST control)
- binding signal (ETV2): 1.15 fold enrichment (6-mer frequency, TF over GST control)
- binding signal (ELF3): 1.21 fold enrichment (6-mer frequency, TF over GST control)
- binding signal (CRX): 1.32 fold enrichment (6-mer frequency, TF over GST control)
- binding signal (ETV1): 1.16 fold enrichment (6-mer frequency, TF over GST control)
